Data as given in PubChem BioAssay (NCATS).
Records with an inconclusive call do not appear. Activity calls are given as the source filed them. Calls come from the whole dose curve; as a rule, active = well fitted inhibition curve with a large enough effect; inconclusive = small, poorly fitted or top-dose-only effect; inactive = flat fitted curve, though single readings scatter.

What was measured:
Assay in all cases: qHTS profiling for inhibitors of Plasmodium falciparum proliferation (AID 504749); note: nearly all actives have a fitted effect of over 60% in size
Conditions in all cases: P. falciparum in erythrocytes, SYBR Green DNA, 72 h; series mostly up to 28.7 µM
CP286 = system: CP286
Summary of the method: (§1)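 Parasite proliferation within erythrocytes, 72 h exposure. Endpoint: SYBR Green I fluorescence after overnight lysis at room temperature. Controls: 0.29 uM artemisinin, DMSO.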

CP291 = system: CP291
Summary of the method: as §1

CP297 = system: CP297
Summary of the method: as §1

CP305 = system: CP305
Summary of the method: as §1

CP315 = system: CP315
Summary of the method: as §1

CP325 = system: CP325
Summary of the method: as §1

CP329 = system: CP329
Summary of the method: as §1

CP335 = system: CP335
Summary of the method: as §1

DFO2036 = system: DFO2036
Summary of the method: as §1

DIV14 = system: DIV14
Summary of the method: as §1

DIV17 = system: DIV17
Summary of the method: as §1

DIV30 = system: DIV30
Summary of the method: as §1

Dd2 = system: Dd2
Summary of the method: as §1

ECU = system: ECU
Summary of the method: as §1

FAB9 = system: FAB9
Summary of the method: as §1

HB3 = system: HB3
Summary of the method: as §1

ICS = system: ICS
Summary of the method: as §1

JCK = system: JCK
Summary of the method: as §1

N140 = system: N140
Summary of the method: as §1

GB4 = system: GB4
Summary of the method: as §1

Measured: Potency
Potency is the fitted concentration of half-maximal effect.

CCN(CC)CCNC(=O)COc1ccc(OC)cc1
not listed: GB4
inactive: all other assays above

CCC(CC)(CC(=O)Nc1cccc(/C=C/c2nc(C3CCC3)cs2)c1)C(=O)O
not listed: DIV17 | ICS
inactive: all other assays above

N/C(=N\N=C\c1ccc(Cl)cc1)N/N=C/c1ccc(Cl)cc1
inactive: CP291 | CP297 | CP305 | CP315 | CP325 | CP329 | DIV14 | DIV17 | DIV30
active: CP286 3.55 µM | DFO2036 3.16 µM | ICS 2.24 µM

COc1ccc2c(c1)c1c3n2CCN(C)C3=NCC1
not listed: DIV17
inactive: all other assays above

CC(=O)NCCCCCC(=O)O
not listed: DIV17
inactive: all other assays above

CCOc1ccccc1OCCN[C@H](C)Cc1ccc(OC)c(S(N)(=O)=O)c1
not listed: DIV17 | GB4
inactive: all other assays above

CCNC(=O)NCc1cccc(Cl)c1
not listed: DIV17 | ICS
inactive: all other assays above

O=C(O)C1(C(=O)O)CCC1.[NH2-].[NH2-].[Pt+2]
active: HB3 10 µM
not listed: Dd2 | ICS
inactive: all other assays above

Cc1ccc(-c2ncc(Cl)cc2-c2ccc(S(C)(=O)=O)cc2)cn1
inactive: CP286 | CP291 | CP297 | CP305 | CP315 | CP325 | CP329 | FAB9
active: DIV17 15.1 µM

CCNC(=O)/C=C/c1cccc(Br)c1
not listed: DIV14
inactive: all other assays above

CC(=O)Nc1ccc(S(=O)(=O)Nc2ccc([N+](=O)[O-])cc2)cc1
not listed: DIV30
inactive: all other assays above

CCOc1ccc(NC(C)=O)cc1
not listed: CP335
inactive: all other assays above

C[N+]1(CC2COC(c3ccccc3)(C3CCCCC3)O2)CCCCC1 (stereo unspecified)
active: CP286 5.01 µM | CP291 4.78 µM | CP297 6.01 µM | CP305 4.78 µM | CP315 6.01 µM | CP325 6.75 µM | DFO2036 7.94 µM | DIV14 6.01 µM | DIV17 6.01 µM | DIV30 6.75 µM | Dd2 7.08 µM | ECU 4.47 µM | FAB9 3.16 µM | GB4 3.38 µM | HB3 4.47 µM | ICS 4.47 µM | JCK 12.6 µM | N140 11.2 µM

O=C(O)CCC(=O)Nc1ccc(S(=O)(=O)Nc2nccs2)cc1
not listed: CP325
inactive: all other assays above

CCCCCCCCCCCCOCCOCCOCCOCCOCCOCCOCCOCCOCCO
active: Dd2 12.6 µM
not listed: CP335 | DIV14 | DIV17 | ECU | HB3 | ICS | N140 | GB4
inactive: all other assays above

C#C[C@]1(OC(C)=O)CC[C@H]2[C@@H]3CCC4=C/C(=N/O)CC[C@@H]4[C@H]3CC[C@@]21CC
not listed: CP335 | DIV14 | DIV17
inactive: all other assays above

CCCc1ncc(C[n+]2ccccc2C)c(N)n1
not listed: CP335
inactive: all other assays above

Cc1cccc(C)c1NC(=O)CN1CCCCCC1
not listed: DIV17 | DIV30 | GB4
inactive: all other assays above

CC(=O)OCC(=O)[C@H]1CC[C@H]2[C@@H]3CCC4=CC(=O)CC[C@]4(C)[C@H]3CC[C@]12C
not listed: ICS
inactive: all other assays above

COc1cc(NS(=O)(=O)c2ccc(N)cc2)ncn1
not listed: DIV17
inactive: all other assays above

C#C[C@]1(O)CC[C@H]2[C@@H]3CCc4cc(OC)ccc4[C@H]3CC[C@@]21C
not listed: ICS
inactive: all other assays above

Cn1c(=O)c2[nH]c(Br)nc2n(C)c1=O
not listed: DFO2036
inactive: all other assays above

C#C[C@]1(O)CC[C@H]2[C@@H]3CCC4=CC(=O)CC[C@@H]4[C@H]3CC[C@@]21CC
not listed: HB3 | ICS
inactive: all other assays above

CC(C)=CCOc1ccc(/C=C/C(=O)c2ccc(OCC=C(C)C)cc2OCC(=O)O)cc1
not listed: CP335 | DIV14 | DIV17 | DIV30 | ICS | GB4
inactive: all other assays above

c1ccc(CC2=NCCN2)cc1
not listed: CP335
inactive: all other assays above

O=C(Nc1ccc([N+](=O)[O-])cc1)Nc1ccc([N+](=O)[O-])cc1
active: CP286 3.16 µM | CP335 4.78 µM | ICS 2 µM
not listed: DIV14 | Dd2 | HB3
inactive: all other assays above

CC(C)Nc1cccnc1N1CCN(C(=O)c2cc3cc(NS(C)(=O)=O)ccc3[nH]2)CC1
active: DIV14 0.379 µM | DIV17 1.07 µM | ICS 7.94 µM
not listed: DIV30 | Dd2
inactive: all other assays above
